Assay results: the supplement of paper PMC8728848
This excerpt belongs to a sample that is enriched for the strongest signals.

Experiments:
Assay in all cases: glycan array binding signal (z-score within array); higher = stronger binding
Conditions in all cases: glycan notation: IUPAC condensed, linker removed
[1] = target: Gal(b1-4)GlcNAc(b1-3)Gal(b1-4)GlcNAc(b1-3)Gal(b1-4)GlcNAc(b1-3)Gal(b1-4)GlcNAc(b1-3)Gal(b1-4)GlcNAc(b1-2)Man(a1-3)[Gal(b1-4)GlcNAc(b1-3)Gal(b1-4)GlcNAc(b1-3)Gal(b1-4)GlcNAc(b1-3)Gal(b1-4)GlcNAc(b1-3)Gal(b1-4)GlcNAc(b1-2)Man(a1-6)]Man(b1-4)GlcNAc(b1-4)[Fuc(a1-6)]GlcNAc
Outline: (§1)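 Columns mapping to the same glycan were averaged after glycan names were converted to IUPAC-condensed notation. The data come from 3228 arrays in the Consortium for Functional Glycomics database, limited to those with an available protein sequence. Binding is reported as a within-array Z-score averaged across arrays of one protein sequence and across linkers.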

[2] = target: Gal(b1-4)GlcNAc(b1-3)Gal(b1-4)GlcNAc(b1-3)Gal(b1-4)GlcNAc(b1-3)Gal(b1-4)GlcNAc(b1-3)Gal(b1-4)GlcNAc(b1-2)[Gal(b1-4)GlcNAc(b1-3)Gal(b1-4)GlcNAc(b1-3)Gal(b1-4)GlcNAc(b1-3)Gal(b1-4)GlcNAc(b1-3)Gal(b1-4)GlcNAc(b1-6)]Man(a1-6)[Gal(b1-4)GlcNAc(b1-3)Gal(b1-4)GlcNAc(b1-3)Gal(b1-4)GlcNAc(b1-3)Gal(b1-4)GlcNAc(b1-3)Gal(b1-4)GlcNAc(b1-2)Man(a1-3)]Man(b1-4)GlcNAc(b1-4)[Fuc(a1-6)]GlcNAc
Outline: as §1

[3] = target: Gal(b1-4)GlcNAc(b1-3)[Fuc(a1-3)GlcNAc(b1-6)]Gal(b1-4)Glc
Outline: as §1

[4] = target: Gal(b1-4)GlcNAc(b1-6)[Gal(b1-4)GlcNAc(b1-3)]GalNAc
Outline: as §1

Gal3S(b1-4)GlcNAc = target: Gal3S(b1-4)GlcNAc
Outline: as §1

[5] = target: Gal3S(b1-4)[Fuc(a1-3)]GlcNAc6S
Outline: as §1

Gal6P(b1-4)GlcNAc = target: Gal6P(b1-4)GlcNAc
Outline: as §1

[6] = target: GalNAc(a1-3)GalNAc(a1-3)Gal(a1-4)Gal(b1-4)GlcNAc
Outline: as §1

GalNAc(b1-4)GlcNAc = target: GalNAc(b1-4)GlcNAc
Outline: as §1

[7] = target: Glc(a1-6)Glc(a1-6)Glc(a1-6)Glc
Outline: as §1

[8] = target: GlcNAc(a1-4)Gal(b1-4)GalNAc
Outline: as §1

[9] = target: GlcNAc(a1-4)Gal(b1-4)GlcNAc(b1-3)Gal(b1-4)GlcNAc(b1-3)Gal(b1-4)GlcNAc
Outline: as §1

[10] = target: GlcNAc(b1-2)Man(a1-3)[GlcNAc(b1-4)][GlcNAc(b1-2)Man(a1-6)]Man(b1-4)GlcNAc(b1-4)[Fuc(a1-6)]GlcNAc
Outline: as §1

GlcNAc(b1-3)Gal(b1-4)Glc = target: GlcNAc(b1-3)Gal(b1-4)Glc
Outline: as §1

[11] = target: GlcNAc(b1-3)Gal(b1-4)GlcNAc(b1-2)Man(a1-3)[GlcNAc(b1-3)Gal(b1-4)GlcNAc(b1-2)Man(a1-6)]Man(b1-4)GlcNAc(b1-4)[Fuc(a1-6)]GlcNAc
Outline: as §1

[12] = target: GlcNAc(b1-6)Gal(b1-4)GlcNAc
Outline: as §1

GlcNAc(b1-6)GalNAc = target: GlcNAc(b1-6)GalNAc
Outline: as §1

Man(b1-4)GlcNAc = target: Man(b1-4)GlcNAc
Outline: as §1

[13] = target: Neu5Ac(a2-3)Gal(b1-3)GalNAc(b1-4)[Neu5Ac(a2-8)Neu5Ac(a2-3)]Gal(b1-4)Glc
Outline: as §1

[14] = target: Neu5Ac(a2-3)Gal(b1-3)GlcNAc(b1-3)Gal(b1-3)GlcNAc
Outline: as §1

[15] = target: Neu5Ac(a2-3)Gal(b1-3)GlcNAc(b1-3)GalNAc
Outline: as §1

[16] = target: Neu5Ac(a2-3)Gal(b1-3)GlcNAc6S
Outline: as §1

[17] = target: Neu5Ac(a2-3)Gal(b1-4)GlcNAc6S
Outline: as §1

[18] = target: Neu5Ac(a2-3)Gal(b1-4)[Fuc(a1-3)]GlcNAc(b1-6)[Neu5Ac(a2-3)Gal(b1-3)]GalNAc
Outline: as §1

[19] = target: Neu5Ac(a2-3)[GalNAc(b1-4)]Gal(b1-4)Glc
Outline: as §1

[20] = target: Neu5Ac(a2-6)Gal(b1-4)GlcNAc(b1-3)Gal(b1-4)GlcNAc(b1-3)Gal(b1-4)GlcNAc
Outline: as §1

[21] = target: Neu5Ac(a2-6)Gal(b1-4)GlcNAc(b1-3)GalNAc
Outline: as §1

[22] = target: Neu5Ac(a2-6)GlcNAc(b1-4)GlcNAc(b1-4)GlcNAc
Outline: as §1

[23] = target: Neu5Ac(a2-8)Neu5Ac(a2-3)[Gal(b1-3)GalNAc(b1-4)]Gal(b1-4)Glc
Outline: as §1

[24] = target: Neu5Ac(b2-6)Gal(b1-4)GlcNAc
Outline: as §1

B1: Threefoil (Haloarcula marismortui) (protein)
chain: GSSHHHHHHHHHHSSGLVPRGSHMGDGYYKLVARHSGKALDVENASTSDGANVIQYSYSGGDNQQWRLVDLGDGYYKLVARHSGKALDVENASTSDGANVIQYSYSGGDNQQWRLVDLGDGYYKLVARHSGKALDVENASTSDGANVIQYSYSGGDNQQWRLVDL
- glycan array binding signal (z-score) [1]: 2.83
- glycan array binding signal (z-score) [2]: 3.49
- glycan array binding signal (z-score) [3]: 3.85
- glycan array binding signal (z-score) [4]: 0.738
- glycan array binding signal (z-score) (Gal3S(b1-4)GlcNAc): -0.158
- glycan array binding signal (z-score) [5]: -0.038
- glycan array binding signal (z-score) (Gal6P(b1-4)GlcNAc): -0.211
- glycan array binding signal (z-score) [6]: -0.227
- glycan array binding signal (z-score) (GalNAc(b1-4)GlcNAc): -0.003
- glycan array binding signal (z-score) [7]: -0.157
- glycan array binding signal (z-score) [8]: -0.271
- glycan array binding signal (z-score) [9]: -0.208
- glycan array binding signal (z-score) [10]: -0.223
- glycan array binding signal (z-score) (GlcNAc(b1-3)Gal(b1-4)Glc): -0.299
- glycan array binding signal (z-score) [11]: -0.052
- glycan array binding signal (z-score) [12]: 0.035
- glycan array binding signal (z-score) (GlcNAc(b1-6)GalNAc): -0.181
- glycan array binding signal (z-score) (Man(b1-4)GlcNAc): 0.763
- glycan array binding signal (z-score) [13]: -0.245
- glycan array binding signal (z-score) [14]: -0.139
- glycan array binding signal (z-score) [15]: -0.266
- glycan array binding signal (z-score) [16]: -0.17
- glycan array binding signal (z-score) [17]: -0.364
- glycan array binding signal (z-score) [18]: 0.108
- glycan array binding signal (z-score) [19]: -0.269
- glycan array binding signal (z-score) [20]: -0.154
- glycan array binding signal (z-score) [21]: -0.163
- glycan array binding signal (z-score) [22]: -0.141
- glycan array binding signal (z-score) [23]: -0.146
- glycan array binding signal (z-score) [24]: -0.309
